Data on 97 compounds can be found in PubChem BioAssay AID743279 (National Center for Advancing Translational Sciences (NCATS), 2014).

Where “and” joins values, the source holds several entries; their conditions need not be identical. Identical values can stand only once. The whole screen tested about 360,000 compounds, of which about 17,000 (4.7%) were called active. Roughly 5% stayed inconclusive and do not appear here. This excerpt belongs to a sample that is enriched for actives. Unmarked numbers belong to inactive results. No stated cut-off is given here; in the data, active means activity change below about -50%; inconclusive means mostly about -30% to -49%; inactive means weaker than that.
On the % scale 0 is the no-effect control and ±100 the full control effect.

The experiment can be described thus: qHTS for Inhibitors of Inflammasome Signaling: IL-1-beta AlphaLISA Primary Screen. The settings on record: THP-1 LPS/ATP IL-1B secretion, 16 h; at 57.5 µM, hits give low values. Summed up: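 Secreted IL-1B measured by AlphaLISA bead assay after 16 h compound exposure of THP-1 cells; compounds (final up to 57.5 uM) added 1 h before LPS (250 ng/mL) and ATP (1.25 mM) stimulation; lower signal means less secretion.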
(Quantitative high-throughput screening tests each substance at several concentrations.)
As to `COC(=O)c1cc2c(N)c(C(=O)c3ccc(Cl)cc3)sc2nc1C(OC)OC`, the activity change is -7.51%.

As for `Cc1c(NC(=O)C(=O)N/N=C/c2cccs2)c(=O)n(-c2ccccc2)n1C`, the activity change was -21.9%.

In the case of `CCc1ccc(NC(=O)C(=O)NNC(=O)c2cccs2)cc1`, the activity change is -11.1%.

Regarding `COc1cccc2sc3cc(NCC[C@@H]4CCCN4C)ccc3c(=O)c12`, the activity change was -71.4% (active).

Turning to `CC12CCCCC1=CC(=O)CC2` (configuration not stated), the activity change is 13.3%.

For `O=C(Nc1nonc1-c1ccc(Cl)cc1)c1ccco1`, the activity change was 26.6%.

Turning to `Cc1cccc(C)c1NC(=O)N1CC(C)OC(C)C1` (configuration not stated), the activity change was -6.92%.

Consider `CCC(C)(C)c1ccc(OCC(=O)N(C)C)c(C(C)(C)CC)c1`, for which the activity change was -90.9% (active).

With `COc1ccc(C(CNC(=O)COc2ccc([N+](=O)[O-])cc2)N2CCCCC2)cc1` (configuration not stated), the activity change was -22.1%.

`CN(C)c1ccc(/C=C/C(=O)c2ccc(C(C)(C)C)cc2)cc1[N+](=O)[O-]`: the activity change was -95.8% (active).

For `CNC(=O)C[C@H]1C(=O)N(Cc2ccccc2)C[C@@H]1CSC`, the activity change was -8.27%.

As to `CCc1nc(Nc2ccc(NC(C)=O)cc2)c2oc3ccccc3c2n1`, the activity change was -1.52%.

As for `OCc1ccc(OCCCOc2cccc3cccnc23)cc1`, the activity change was -1.1%.

With `CCN(CC)C(=O)C1=C(C)N(Cc2ccccc2)C(=O)C(CC(=O)NC(c2ccccc2)c2ccccc2)C1` (configuration not stated), the activity change was -15.6%.

With `O=C(N/N=C/c1cc([N+](=O)[O-])ccc1O)/C(=C\c1cccs1)NC(=O)c1ccccc1`, the activity change is 245%.

Regarding `CC1(C)C2CCC1(C)C(OC(=O)c1ccc(O)cc1)C2` (configuration not stated), the activity change was 9.54%.

Regarding `Cc1c(NC(=O)c2coc(=O)c(Br)c2)c(=O)n(-c2ccccc2)n1C`, the activity change was -72.5% (active).

For the compound `O=C(c1ccc2ccccc2n1)N1CCN(c2ccccc2Cl)CC1`, the activity change was -2.41%.

Take `CC(NC(=O)CCC(=O)N1CCN(S(=O)(=O)c2ccc(Cl)cc2)CC1)c1ccccc1` (configuration not stated): the activity change is 45.7%.

`COCCCn1cc(CN2CC(N(C)C)CS2(=O)=O)nn1` (configuration not stated): the activity change was 21.9%.

Regarding `Cc1nn(-c2ncccn2)c2c1C(=O)CC(C)(C)C2Br` (configuration not stated), the activity change is -64.8% (active).

For the compound `O=C(Nc1ccc(F)cc1)Nc1nnc([C@H]2C[C@H](O)[C@@H](CO)O2)s1`, the activity change was -12.8%.

As to `C[C@H]1CN([C@@H](C)CO)C(=O)CCCn2cc(nn2)CO[C@@H]1CN(C)C(=O)Nc1ccccc1`, the activity change is -2.98%.

As for `CCc1cccc(CC)c1N1C(=O)CC(Sc2ccccc2N)C1=O` (configuration not stated), the activity change is 17.8%.

Regarding `CC(C)=C1SC(N2CCN(c3ccc(C)c(Cl)c3)CC2)=NC1=O`, the activity change is 25.2%.

For `O=C(NCCN1CCOCC1)Nc1cccc(Cl)c1`, the activity change is 2.78%.

For the compound `c1ccc(Cn2nnc3c(NCC4CC4)ncnc32)cc1`, the activity change was -6.22%.

For `COC(=O)CNS(=O)(=O)c1ccc(OC)cc1`, the activity change was -22.2%.

Turning to `COCc1[nH]nc2c1C(C1C=CCCC1)C(C#N)=C(N)O2` (configuration not stated), the activity change is -72.1% (active).

Turning to `N/C(Cc1ccc([N+](=O)[O-])cc1)=N\OC(=O)COc1ccc2ccccc2c1`, the activity change was -59.9% (active).

Regarding `CCN1/C(=C\c2ccc3ccccc3[n+]2CC)Sc2cc(C)ccc21`, the activity change was -99.7% (active).

In the case of `CS(=O)(=O)N1CCCCC1c1cc(C(=O)NCc2ccccc2)no1` (configuration not stated), the activity change was -18.8%.

With `CC1CCN(C(=O)c2ccc(S(=O)(=O)Cc3cc(F)ccc3F)c([N+](=O)[O-])c2)CC1`, the activity change is -96.6% (active).

For the compound `COc1ccc(-c2nc3cnccn3c2NC2CCCCC2)cc1-c1cccc(Cl)c1`, the activity change was -76.6% (active) and -52.7% (active).

In the case of `CC1=C(C(=O)N(C)C)CC(CC(=O)NCCc2ccccn2)C(=O)N1CCC1=CCCCC1` (configuration not stated), the activity change was -20.1%.

Turning to `COc1cc(C#Cc2ccc3cc(CCCO)oc(=O)c3c2)cc(OC)c1`, the activity change is 0%.

Turning to `O=C(C1CC1)N1N=C2CCCCC2C1(O)C(F)(F)F` (configuration not stated), the activity change was -13%.

Consider `O=C(NC(Cc1ccccc1)C(=O)N1CCCC(C(F)(F)F)C1)c1ccccc1` (configuration not stated), for which the activity change was 1.82%.

For `O=C(Nc1ccc(Cl)cc1)c1csc([C@H]2C[C@H](O)[C@@H](CO)O2)n1`, the activity change was 17.6%.

On to `COc1cc(C(O)c2nc(-c3cnn(C)c3)cs2)ccc1F` (configuration not stated), for which the activity change is 25.9%.

For `C=CCOc1ccc(/C=C/C(=O)OC(C)C(=O)Nc2ccc(NC(C)=O)cc2)cc1` (configuration not stated), the activity change was -0.196%.

Consider `N#Cc1nc(COc2ccc(-c3ccccc3)cc2)oc1NCc1cccnc1`, for which the activity change is -79.6% (active).

`Cc1ccc(NC(=O)CN(C)C(=O)c2cccc(S(=O)(=O)N3CCCC3)c2)cc1`: the activity change was 8.98%.

As for `Clc1ncn(CCOc2ccccc2)c1Cl`, the activity change was -9.73%.

As for `CC1CN(Cc2ccco2)C(=S)N(c2ccccc2)C1=O` (configuration not stated), the activity change was 3.29%.

Turning to `NC(=S)NN=C1CCCC(C(F)(F)F)C1` (configuration not stated), the activity change was 4.88%.

On to `C/C(CC(=O)Nc1ccc(Cl)cc1)=N\NC(=O)C(=O)NCCO`, for which the activity change was 11.5%.

Turning to `CC(C)C[C@H](NC(=O)N1CC(=O)Nc2ccccc21)C(=O)N[C@H](Cc1ccccc1)C(=O)O`, the activity change was 4.57%.

For `CC(=O)NCC(=O)N1CCCC(C(=O)c2ccc3c4c(cccc24)CC3)C1` (configuration not stated), the activity change was -13.3%.

On to `Cc1ccc(C2C(C#N)C(C#N)N3CCCN23)cc1` (configuration not stated), for which the activity change is 0.442%.

Turning to `COc1cc(NS(=O)(=O)c2ccc3ccccc3c2)c2ncccc2c1`, the activity change was 20.6%.

`COc1cc2c(=O)n(C)c3ccccc3c2cc1OC`: the activity change is -24.4%.

As for `Cc1cccc(C)c1NC(=O)C(c1ccccc1)N1CC(=O)Nc2ccccc21` (configuration not stated), the activity change was -11%.

Take `CCN(CC)c1ccc(C(=O)Nn2c(C)nc3ccccc3c2=O)cc1`: the activity change was 18.5%.

On to `CCOc1ccc(CCN2C(=O)C(=O)N([C@@H](CC(C)C)CN3CCC[C@H]3CN3C(=O)C(=O)NC[C@@H]3Cc3ccccc3)C[C@@H]2CC(C)C)cc1`, for which the activity change is -1.26%.

Take `CCc1cc(C(=O)c2ccc(OC)cc2)c(NC(=O)CN2CCN(C)CC2)s1`: the activity change was -54.3% (active).

With `CCc1ccc(NC(=O)N[C@H](C(=O)O)C(C)CC)cc1` (some centres not stated), the activity change is 21.9%.

`O=[N+]([O-])c1ccccc1Nc1ccc(O)cc1`: the activity change was -11.5%.

Regarding `CCCCn1c(N)c(N(CC(C)C)C(=O)c2ccc(Br)o2)c(=O)[nH]c1=O`, the activity change is -3.41%.

`C[C@H]1CN([C@@H](C)CO)C(=O)CCCn2cc(nn2)CO[C@@H]1CN(C)S(=O)(=O)c1ccc(-c2ccccc2)cc1`: the activity change is 0%.

Turning to `COc1cc(CC(=O)Nc2nc(-c3ccc(F)c(F)c3)cs2)cc(OC)c1OC`, the activity change is -57% (active).

As for `Cc1ccc2nc(SCc3nnc(-c4ccccc4[N+](=O)[O-])o3)c(C#N)cc2c1`, the activity change was 24.6%.

In the case of `CCOc1cc(/C=N/NC(=O)c2c(C)nc3ccc(Cl)cn23)ccc1O`, the activity change is 11.7%.

As for `N#CCc1c[nH]c2ccc([N+](=O)[O-])cc12`, the activity change was -1.78%.

In the case of `FC(F)(F)C1CCCN(c2nsc3ccccc23)C1` (configuration not stated), the activity change was -76% (active).

Consider `O=C(Nc1ccc(S(=O)(=O)N2CCOCC2)cc1)C1CCN(S(=O)(=O)c2ccc(Cl)cc2)CC1`, for which the activity change is -6.97%.

For `Cc1ccc(C(=O)/C=C/Nc2ccc(S(=O)(=O)Nc3onc(C)c3C)cc2)cc1`, the activity change is 31.6%.

As to `O=C1NC[C@H](Cc2ccc(O)cc2)N(C[C@@H]2CCCN2C[C@H](Cc2ccccc2)N2C[C@H](Cc3ccccc3)N(CC3CCCCC3)C(=O)C2=O)C1=O`, the activity change is -15.5%.

As to `COc1cc(OC)cc(C(=O)NNC(=O)Cc2cccs2)c1`, the activity change is -1.89%.

Regarding `N=c1oc2ccccc2cc1C(=O)NCc1ccccc1`, the activity change was -22.4%.

Regarding `COc1ccccc1-n1c(-c2cc(-c3ccco3)[nH]n2)n[nH]c1=S`, the activity change was 5.01%.

Take `CCOc1ccc(C(=O)Nc2cccc(SC)c2)cc1`: the activity change was -79.8% (active).

In the case of `Clc1cc(NC2CCCCC2)ncn1`, the activity change is 35.9%.

Consider `Cc1ccc(-c2nc3c(C)cc(Br)cn3c2Cc2ccccc2)cc1`, for which the activity change was 58%.

On to `CCc1c(C)sc(NC(=O)c2cccs2)c1C(N)=O`, for which the activity change is -92.1% (active).

In the case of `CC(C[N+](C)(C)C)OC(N)=O` (configuration not stated), the activity change is 8.81%.

As to `CCOC(=O)C1CCCN(C(=O)c2ccc(C)c(S(=O)(=O)N3CCCCC3)c2)C1` (configuration not stated), the activity change is 4.44%.

For `CCN1C(=O)CS/C1=N\c1nccs1`, the activity change was -5.9%.

Regarding `CCCCOC(=O)NCN1C(=O)C2C3C=CC(C3)C2C1=O` (configuration not stated), the activity change was 26.4%.

For `O=C(Nc1ccc2c(c1)OCCO2)C1c2ccccc2OCC(=O)N1Cc1ccccn1` (configuration not stated), the activity change was 18.3%.

Regarding `CCCc1cc(=O)[nH]c(SCC(=O)N2CCN(S(=O)(=O)c3ccc(C)cc3C)CC2)n1`, the activity change was 0%.

On to `CC(C)(C)NC(=O)Cn1c(SCC(=O)Nc2nccs2)nc2ccccc21`, for which the activity change is -11.3%.

Turning to `CCOc1cc(C(=O)O)ccc1OCCOc1ccccc1`, the activity change was 4.78%.

As for `O=[N+]([O-])c1ccc2c(c1)C(O)n1nc(-c3ccccc3)nc1S2` (configuration not stated), the activity change was -8.59%.

In the case of `O=C(Nc1ccc2c(c1)[C@@H]1C[C@@H](CC(=O)N3CCCCC3)O[C@@H](CO)[C@@H]1O2)NC1CCCCC1`, the activity change was 7.94%.

Take `COc1ccc(S(=O)(=O)N2CCCCC2c2cc(C(=O)NCc3ccc(F)cc3)no2)cc1` (configuration not stated): the activity change is -1.6%.

For `O=C(NCC1CCCCC1)c1cc(S(=O)(=O)N2CCCCC2)ccc1N1CCOCC1`, the activity change was -0.256%.

Consider `Cc1nn(-c2ncc(C(F)(F)F)cc2Cl)c(=O)n1-c1ccccc1`, for which the activity change was 24.1%.

As to `O=C(Nc1ccc(F)cc1)N1CCCC(c2nc3c(nnn3Cc3ccccc3Cl)c(=O)[nH]2)C1` (configuration not stated), the activity change is -15.2%.

Turning to `O=[N+]([O-])c1ccc(N=NNc2ccc([N+](=O)[O-])cc2)cc1`, the activity change is -3.41%.

As to `O=C(CC(CC(=O)c1ccccc1)c1ccco1)c1ccccc1`, the activity change is 13.9%.

As to `Cc1ccc(C)c(S(=O)(=O)N2CCN(c3ncnc4sccc34)CC2)c1`, the activity change was -53.3% (active).

For `C[C@@H]1CN([C@@H](C)CO)C(=O)CCCn2nncc2CO[C@H]1CN(C)C(=O)Nc1ccc(C(F)(F)F)cc1`, the activity change was -7.03%.

As for `COc1cccc(NC(=O)CN(C)C(=O)c2cc(Cl)nc3ccccc23)c1`, the activity change was 17.2%.

On to `CC(=O)Nc1cc(-c2ccc(N3CCN(C)CC3)cc2)cn2c(-c3ccc(F)cc3)cnc12`, for which the activity change is -91.8% (active).

Take `O=c1[nH]cnc2c1c(-c1ccccc1)cn2-c1ccc(F)cc1`: the activity change was -91.8% (active).

Regarding `CC(=O)c1c(C)[nH]c(C(=O)COC(=O)c2cccs2)c1C`, the activity change was 17.9%.
